About 1,300 (0.37%) of roughly 350,000 compounds were called active. Only a selection was taken, and actives are over-represented in it overall. Unmarked numbers belong to inactive results. Rule as the data show it: active = response mostly above about 7.3% (no sharp cut-off); inactive = mostly below about 5.4%.
Assay: regulators of yeast V-ATPase proton pumping, primary screen, pHLuorin cytosolic pH fluorescence (AID 504577)
Conditions: S. cerevisiae, at 10 µM, hits give high values

With `CC(=O)Nc1ccc(C(=O)C(Cc2ccccc2)N(C)C)cc1` (stereo not given) as the compound, how does the response read?
Its response is 8.72% (active).

Which response does the source give for `O=C1NC(=O)N(c2ccccc2)C(=O)/C1=C/c1ccc([N+](=O)[O-])s1` here?
Its response is 102% (active).

For `CC12CCC(O)CC1CCC1C2CCC2(C)C(C(=O)CC(O)C(F)(F)F)CCC12` (stereo not given), which response is on record?
Its response is 5.09%.

With `O=c1[nH]c(CN2CC=C(c3ccccc3)CC2)nc2scc(-c3cccs3)c12` as the compound, how does the response read?
The response was -2.27%.

For `Cc1ccc(-n2c(C)cc(/C=C3\C(=O)NC(=O)N(C)C3=O)c2C)cc1C`, which response is on record?
Its response is -0.72%.

With `O=C1NC(=O)N(c2ccc(F)cc2)C(=O)/C1=C/c1ccc2c(c1)CCCN2Cc1ccccc1` as the compound, how does the response read?
The response was 1.07%.

Which response does the source give for `CCCC(C)n1[nH]c(=O)c2c1NC(=O)CSC2c1ccc(OC)c(OC)c1` (stereo not given) here?
Its response is 1.43%.

With `CN1CCC[C@@H]1CCO[C@](C)(c1ccccc1)c1ccc(Cl)cc1` as the compound, how does the response read?
Its response is -5.35%.

With `COc1ccc(N2C(=O)/C(=C/c3ccco3)C(=O)NC2=S)cc1` as the compound, how does the response read?
Its response is 8.65%.

With `N=c1ccccn1Cc1ccccc1` as the compound, how does the response read?
Its response is -1.95%.

Which response does the source give for `COc1cccc(N2C(=O)NC(=O)/C(=C\c3ccc([N+](=O)[O-])s3)C2=O)c1` here?
The response was 125% (active).

With `CCOC(=O)C(O)(c1ccc(N=Cc2ccccc2O)c(C)c1)C(F)(F)F` (stereo not given) as the compound, how does the response read?
Its response is -2.77%.

For `CNC(=O)N(C)c1nnc(C(C)(C)C)s1`, which response is on record?
The response was 2.46%.

For `CCN(CC)C(=O)c1ccc(NC(=O)c2sccc2-c2ccccc2)cc1`, which response is on record?
Its response is -3.45%.

With `Cc1c(C(=O)O)cccc1-n1c(C)cc(/C=C2\C(=O)NC(=O)N(c3ccc4c(c3)OCO4)C2=O)c1C` as the compound, how does the response read?
Its response is -0.49%.

Which response does the source give for `CC(=O)N(C1=NCCCS1)c1ccccc1F` here?
The response was 0.19%.

With `COc1ccc(Br)cc1CNCCc1cccc(Cl)c1` as the compound, how does the response read?
The response was 1.48%.

With `Cc1ccccc1N1C(=O)NC(=O)/C(=C\c2cc(C)n(C)c2C)C1=O` as the compound, how does the response read?
The response was 13.8% (active).

For `O=C(COC(=O)Cc1ccccc1)Nc1ccc(F)cc1`, which response is on record?
Its response is -1.24%.

With `Cc1nc2nc(C)c(CCC(=O)N3CCC4(CC3)OCCO4)c(C)n2n1` as the compound, how does the response read?
The response was -4.03%.

— PubChem BioAssay AID504577 (NMMLSC, 2011)
